Assay outcomes (PubChem)
Compounds with a hit are over-represented: about 1.5% of the library has one in this group of screens.
MbtI inh: inhibitors of Mycobacterium tuberculosis siderophore enzyme MbtI. inhibition, % (concentration not given with the values). actives 0.89% (n = 100,000). P9WFX0. purified MbtI enzyme, fluorescence intensity read-out; in the data active = inhibition mostly above about 56%, no sharp cut-off; inactive = mostly below about 77%
Target sequence (P9WFX0 whole entry, looked up): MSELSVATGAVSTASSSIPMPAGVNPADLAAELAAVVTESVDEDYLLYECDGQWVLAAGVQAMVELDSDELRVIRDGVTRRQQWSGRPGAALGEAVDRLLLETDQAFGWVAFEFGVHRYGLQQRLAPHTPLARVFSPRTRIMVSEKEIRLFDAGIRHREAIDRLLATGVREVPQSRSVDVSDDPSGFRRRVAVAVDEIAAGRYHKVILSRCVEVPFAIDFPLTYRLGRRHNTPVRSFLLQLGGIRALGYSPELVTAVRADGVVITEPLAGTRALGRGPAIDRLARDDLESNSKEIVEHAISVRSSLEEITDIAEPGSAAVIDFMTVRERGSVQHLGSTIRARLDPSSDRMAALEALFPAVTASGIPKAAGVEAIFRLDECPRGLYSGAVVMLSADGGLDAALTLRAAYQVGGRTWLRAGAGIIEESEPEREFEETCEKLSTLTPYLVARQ
AID504770: E. coli YBA685 growth inhibition, screen for V. cholerae RctB inhibitors; E. coli YBA685 rctB-dependent plasmid, OD600 growth, 3 h; active compounds read low; actives 0.27% (n = 130,000); z-score (concentration not given with the values); in the data active = z-score below about -2, passing the limit was not always enough
Mtb MenB inh: inhibitors of Mycobacterium tuberculosis MenB enzyme | inhibition, % (no concentration beside the values) | MenB enzyme assay, absorbance read-out | actives 0.43% (n = 100,000) | AID 540299 | P9WNP5; in the data active = inhibition above about 21%, passing the limit was not always enough
PV pol inh: poliovirus RNA polymerase inhibition; P03300; poliovirus polymerase elongation, fluorescence polarization; active compounds read low; % elongation, % (compound at 16.7 µg/mL); actives 0.66% (n = 150,000); AID 588519; in the data active = % elongation below about 90%
Hits are given with their value; i = inactive; nt = no result given.

SMILES	MbtI inh	AID504770	Mtb MenB inh	PV pol inh
CN(C)C(=S)Nc1ccccc1OC(F)F	88	i	i	i
CCOc1ccc(CN(C)CC(=O)NC2CC2)cc1OC	i	i	i	i
CCc1ccc(N2C(=O)CC(Sc3ccccc3N)C2=O)cc1 (stereo not given)	i	i	i	i
CCOC(=O)C1=C(C)NNC(=Nc2cccc(C)c2C)S1	86	i	i	80
O=C(Nc1c[nH]c(=O)[nH]c1=O)NC1CCCC1	i	i	i	i
COc1ccc(Oc2ccc(C#N)cc2)cc1	nt	i	nt	nt
CCOC(=O)c1cccc(NC(=O)n2ncc3cc(Cl)ccc32)c1	i	i	i	i
Cc1ccc2cc(C#N)c(N3CCCN(C(=O)C4CCCCC4)CC3)nc2c1	i	i	i	i
Cc1ccc(C(c2nnnn2C(C)(C)C)N2CCC(C)CC2)cc1 (stereo not given)	i	i	i	i
Cc1ccnc(NS(=O)(=O)c2ccc(NC(=O)c3ccc(C)c(C)c3)cc2)n1	nt	nt	nt	i
O=c1[nH][nH]c(=S)n1Cc1ccccc1	i	i	i	i
CCN(CC)S(=O)(=O)c1ccc(-c2ccc(/C=N/N=C3\NC(=O)C(CC(=O)Nc4ccccc4)S3)o2)cc1 (stereo not given)	i	i	i	i
CCCn1c(C)cc(C(=O)CSc2nc(O)cc(=O)n2C2CCCC2)c1C	i	i	i	i
O=S(=O)(NCCc1ccccn1)c1ccc(-c2ccon2)s1	nt	i	nt	nt
O=c1[nH]snc1N1CCOCC1	i	i	nt	nt
Clc1cccc(CNCc2cccs2)c1	i	i	38	i
CCc1ccc(CNCc2cccs2)cc1	i	i	i	i
Cc1ccc2ncc(-c3ccc4c(N)c(C)ccc4n3)cc2c1	nt	i	i	17
c1ccc(NN=C2CCCCCCC2)cc1	i	i	i	i
O=C(N[C@@H](Cc1ccccc1)C(=O)OCc1ccccc1)c1ccco1	i	i	i	80
CCn1c(SCC(=O)NC(C)c2ccccc2)nnc1-c1ccccc1OC (stereo not given)	i	i	i	i
CCOC(=O)c1cc(C(=O)OCC)n(C)n1	nt	i	i	i
COc1cccc(NC(=O)CCSc2nc(-c3ccco3)cc(C(F)(F)F)n2)c1	nt	nt	nt	90
Cc1cc(C)c(CO)c(C)c1CO	i	i	i	i
CCOC(=O)c1c(NC(=O)c2cc(-c3ccccc3OC)on2)sc(C)c1C	nt	nt	nt	73.0
SMILES	MbtI inh	AID504770	Mtb MenB inh	PV pol inh
O=C(Oc1c(Cl)cc(Cl)c2cccnc12)c1ccco1	i	-3.35	i	i
NC(=O)c1c(NC(=O)c2noc3c2CCCC3)sc2c1CCCC2	nt	nt	nt	69.0
CC(NS(=O)(=O)c1ccc(Br)cc1)C(=O)NCc1ccco1 (stereo not given)	i	i	37.2	i
CCCC(=O)Oc1c(Sc2ccccc2)c(C)nn1-c1ccccc1	57.9	nt	nt	nt
CCO/C=C1/C(=O)N(c2ccc(OC)cc2)C(=O)c2ccccc21	i	i	i	82
CC1CCCC(C)N1CC(O)Cn1cc(/C=N/O)c2ccccc21 (stereo not given)	i	i	i	i
S=C(NC1CCCCC1)Sc1ccc(Cl)cc1	56	i	i	i
C=CCC(O)(CN)CC=C	i	i	32.2	i
CCN1CCN(c2c(C(=O)c3ccc(C)c(C)c3)cnc3ccc(C)cc23)CC1	i	i	i	i
C1COCCNCCOCCN1	i	i	i	88.0
O=C(CSC1=NCCc2ccccc21)c1ccc(-c2ccccc2)cc1	i	i	i	83
CCn1cc2c(n1)-c1c(oc(C(=O)Nc3ccc(Br)cc3F)c1C)CC2	nt	nt	nt	53
CCn1c(SCCN2CCCC2)nnc1C1CCCN(C(=O)c2ccc3c(c2)OCO3)C1 (stereo not given)	i	i	i	i
COc1ccc(-c2cc3nccc(-c4cc(Cl)c(C)cc4O)n3n2)cc1	nt	nt	nt	86
N#CC1=C(S)NC(=O)CC1c1ccco1 (stereo not given)	i	i	i	79
O=C(c1cnoc1)c1ccccc1O	i	i	i	83
O=c1nc2ccccn2c2c1c(=O)[nH]c1ccccc12	i	i	62	i
CC1CN(S(=O)(=O)c2ccc(NC(=O)Cc3ccccc3F)cc2)CC(C)O1 (stereo not given)	i	i	i	i
O=c1[nH]nc(SCCS(=O)(=O)c2ccc(F)cc2)n1C1Cc2ccccc2C1	nt	i	nt	nt
COc1ccc2c(c1)CCc1sc(NC(=O)c3cccc(Br)c3)nc1-2	nt	nt	nt	i
Cc1ccc(CSc2nnc(N)s2)c(C)c1	nt	i	i	i
Fc1ccc2nc(NCc3ccccc3)sc2c1	i	i	i	84.0
COc1ccc(-c2cc(-c3ccccc3)c(C#N)c(SCC(O)CS(=O)(=O)Cc3ccc(Cl)cc3)n2)cc1 (stereo not given)	nt	nt	nt	i
COC1=CC(=O)c2ccccc2C1=O	i	-2.65	i	85.0
Cn1c(C2CCCCC2)nc2ccccc21	i	i	28	i
SMILES	MbtI inh	AID504770	Mtb MenB inh	PV pol inh
Cc1sc2cc(-[n+]3ccc(O)cc3)ccc2[n+]1-c1ccccc1	95	i	nt	i
Cc1cccc(NC2=NCC(=O)N2Cc2ccccc2)c1	i	i	i	87
COc1cc2nc(C)n(C(=S)S)c2cc1OC	i	i	i	78
O=C(Cc1ccccc1Cl)NC1(O)C(=O)c2ccccc2C1=O	i	i	i	83
CC(=S)Nc1ccc2c(c1)OCO2	73	i	i	72
C1CN2CN3CCN(CN1C3)C2	i	-2.4	i	i
CC(Cc1ccco1)NC(=O)c1ccc(NC(=O)C2=CSCCO2)cc1 (stereo not given)	i	i	i	i
Cc1cccc(OCc2nnc(SCc3nc4ccccc4c(=O)n3CC#N)o2)c1	i	i	i	i
Cc1sc2nc(-c3ccccc3O)[nH]c(=O)c2c1C	nt	i	i	75
Cn1nc(-c2ccccn2)sc1=S	i	i	i	i
N#Cc1ccc(CSc2nc3ccccc3c(=O)[nH]2)cc1	53.4	i	i	i
CCN(C(=O)CSc1nc(N)nc(N)n1)C1=CCCC1	i	i	i	i
O=C(Nc1ccc(Cl)cn1)c1cccs1	nt	i	i	i
C/C(=N\NC(=O)c1nc(Cl)c(Cl)c(N)c1Cl)c1cc(O)ccc1O	56	i	i	i
Clc1ccc(Cl)c(Nc2nc3cc(Cl)ccc3o2)c1	i	i	i	i
O=C1C=CC(=O)N1c1ccc(C2CCCCC2)cc1	nt	i	nt	nt
CCC(C(=O)NCc1ccccc1)N(C(=O)Cn1nnc(-c2cccs2)n1)c1ccccc1OC (stereo not given)	i	i	i	i
CCOC(=O)/C(C#N)=C/c1cn(CCC#N)nc1-c1ccccc1	i	i	i	i
CCOC(=O)c1oc2ccccc2c1NC(=S)NC(=O)CN1C(=O)CCC1=O	i	i	i	i
O=C1CCCC2=C1C1(O)C(=O)c3ccccc3C1(O)O2 (stereo not given)	i	i	i	78
O=C1/C(=C/c2ccc3c(c2)OCO3)NC(=S)N1C1CCCCC1	i	i	i	i
COc1ccc(N2CCN(C(=O)CCC(=O)NNc3nc4ccccc4c4nc(C)nn34)CC2)cc1	nt	nt	nt	87
COc1cc(Cl)c(NC(=O)CC(C)n2nc(C)cc2C)c(OC)c1 (stereo not given)	i	i	i	i
O=C(CCCn1c(SCc2ccccc2Cl)nc2ccccc2c1=O)NCc1ccco1	nt	i	nt	nt
